# Results reported in PubChem BioAssay AID493240 (Broad Institute, 2011).
# Screen size: about 1,300 compounds; about 270 (21%) were called active. How the calls were made is not given here. The list is a sample of the results. Entries with a potency or affinity are not part of this list.
# Assay: cytotoxicity in parental SK-MEL-5 melanoma cells – cell-based, CellTiter-Glo, cherry-picked, set 3, orthogonal assay for MITF inhibitor project, dose response (AID 493240)
# Settings: SK-MEL-5 viability, ATP luminescence (CellTiter-Glo), 24 h; series mostly up to 35 µM; activity change, negative = viability loss: at the top concentration
row,SMILES,"activity change, negative = viability loss"
1,COc1ccc(/C=N/N=C2/SCC(=O)N2Cc2ccccc2)cc1,-11.2% (inactive)
2,Cc1ccc(C)c(S(=O)(=O)N2CCN(Cc3ccc(O)c4ncccc34)CC2)c1,-33.8% (inactive)
3,CC1CCCC(NC(=O)NC(=O)CCl)C1C (configuration not stated),-4.56% (inactive)
4,Cc1ccc(-c2cn3cc(C)ccc3n2)cc1,-17.5% (inactive)
5,O=C(O)c1cccc(NC(=S)N/N=C/c2ccccn2)c1,-4.83% (inactive)
6,CC1=NOC(=O)/C1=C\c1ccc(-c2cccc(Cl)c2)o1,-12.6% (inactive)
7,CC(C)[C@H](NC(=O)OC(C)(C)C)c1nnc(S(=O)(=O)Cc2c(F)cccc2Cl)o1,-44.2% (inactive)
8,C/C(=N\NC(=O)C1COc2ccccc2O1)c1ccccn1 (configuration not stated),-29.1% (inactive)
9,Cc1cc(C)c2c(N)c(C(=O)Nc3ncc(C)s3)sc2n1,-29.7% (inactive)
10,CC(OC(=O)c1ccc([N+](=O)[O-])s1)C(=O)NC1CCCCC1C (configuration not stated),1.2% (inactive)
11,Clc1c(-c2ccccc2)nc2ccccn12,-2.85% (inactive)
12,Cn1nnnc1Sc1ncnc2scc(-c3ccc[nH]3)c12,-22.3% (inactive)
13,C=C1CCC[C@]2(C)C[C@H]3OC(=O)C(CN4CCCCC4CO)[C@H]3CC12 (some centres not stated),20.2% (inactive)
14,COc1cc(/C=N/NS(=O)(=O)c2ccc(C)cc2)ccc1OCc1cccc(C(=O)O)c1,6.32% (inactive)
15,CCOc1cc(/C=N/Nc2cccc(C(=O)O)c2)ccc1OC(=O)c1ccccc1,-4.54% (inactive)
16,COc1cc(/C=N/NS(=O)(=O)c2ccc3ccccc3c2)ccc1OCc1ccc(C(=O)O)cc1,0.683% (inactive)
17,CCOc1cc(/C=C2/NC(=S)NC2=O)ccc1OCc1ccc([N+](=O)[O-])cc1,-31.2% (inactive)
18,O=C(Cn1nnc(-c2ccccc2Cl)n1)N1CCCCC1,7.72% (inactive)
19,CC(C)OC(=O)CSc1nc2cc3c(cc2cc1C#N)OCO3,-2.87% (inactive)
20,CCOc1ccc(OCc2ccc(C(=O)N/N=C(\C)c3ccccn3)cc2)cc1,-41.8% (inactive)
21,C/C(=N\NC(=O)Cc1ccc(Cl)cc1)c1ccccn1,-31.1% (inactive)
22,O=C(Nc1nc2ccccc2s1)Nc1ccc(F)cc1F,3.41% (inactive)
23,O=C(N/N=C/c1ccccc1)c1ccco1,-4.03% (inactive)
24,O=C(Nc1ccccc1)O/N=C/c1ccc(F)cc1,-11.8% (inactive)
25,CCC(=O)OCCNc1cc(Sc2nc3ccccc3[nH]2)c2nonc2c1[N+](=O)[O-],-31.7% (inactive)
26,Cc1cc(C)nc(S/C=C/C(=O)c2ccccc2F)n1,-22.5% (inactive)

row,SMILES,"activity change, negative = viability loss"
1,CC(=O)N/C(N)=N/c1nc2cc(C)ccc2o1,-5.21% (inactive)
2,COc1ccccc1N1CCN(/N=C/c2ccc([N+](=O)[O-])cc2)CC1,5.48% (inactive)
3,CN(c1ccc(O)cc1)c1nc(O)c(C2=c3ccccc3=NC2=O)s1,2.68% (inactive)
4,CCOC(=O)C1CCCN(C(=O)C2CCN(S(=O)(=O)CC)CC2)C1 (configuration not stated),4.63% (inactive)
5,Nc1ccc(-c2nc3ccc(C(=O)O)cc3s2)cc1,-9.29% (inactive)
6,Cn1c(COc2ccccc2)nc2ccccc21,-6.39% (inactive)
7,COCc1nc(-c2ccc(-c3ccccc3)nc2OC)no1,-1.92% (inactive)
8,Brc1cccc(/C=N/Nc2nn[nH]n2)c1,4.62% (inactive)
9,CC(C)=CCc1c(O)ccc2c1OC(c1ccc(O)c(O)c1)CC2=O (configuration not stated),-7.03% (inactive)
10,O=C(Nc1cc2c(cc1Cl)OCCO2)c1ccco1,6.8% (inactive)
11,COc1ccc(-n2c(C)cc(C(=O)CCl)c2C)cc1,-44.3% (inactive)
12,CCOc1ccc(-n2c(C)cc(C(=O)CCl)c2C)cc1,-41.3% (inactive)
13,CCN(CC)CC(=O)Nc1scc2c1c(=O)oc1ccccc12,9.99% (inactive)
14,CCN(Cc1ccc(OC)c(F)c1)C(=O)CCl,-6.7% (inactive)
15,COc1ccccc1N(C(=O)CCl)c1cn(C(C)=O)c2ccccc12,-32.2% (inactive)
16,O=C(c1ccc(F)cc1)C(CN1CCOCC1)c1ccccc1 (configuration not stated),-14.1% (inactive)
17,Cn1nnnc1Sc1ncnc2scc(-c3ccc(F)cc3)c12,-16.3% (inactive)
18,Cn1nnnc1Sc1ncnc2scc(-c3ccsc3)c12,-1.66% (inactive)
19,O=C(NC1=NCCS1)c1ccc(Cl)c(Cl)c1,-7.94% (inactive)
20,O=C(Nc1ccc2nc(-c3ccccc3)[nH]c2c1)c1ccco1,-12% (inactive)
21,O=C(/C=C\Nc1ccc2c(c1)OCO2)c1ccccn1,-44.2% (inactive)
22,COc1ccc(C(=O)/C=C/Nc2ccccn2)cc1,-36.9% (inactive)
23,CCN(CC)Cc1c(O)ccc2c1O/C(=C\C=C\c1ccccc1)C2=O,-2.2% (inactive)
24,Cc1cc(/C=C(\C#N)C(=O)O)c(C)n1CC(C)C,12.1% (inactive)
25,CN(C)c1ccc(/C=N\NC(=O)c2cccc3cc[nH]c23)cc1,7.77% (inactive)
26,Cc1ccc(-c2nc(C#N)c(NCc3ccco3)o2)cc1,-10% (inactive)

row,SMILES,"activity change, negative = viability loss"
1,Cc1ccccc1OCC(=O)Nc1cccc(C(=O)O)c1,-8.49% (inactive)
2,COc1ccccc1/C=C/C=N/NC(=O)c1cccs1,2.03% (inactive)
3,O=C(Nc1ccc2oc(-c3cccnc3)nc2c1)c1ccc([N+](=O)[O-])o1,-13.7% (inactive)
4,Cc1cc(NC(=O)c2ccc([N+](=O)[O-])o2)ccc1NC(=O)c1ccco1,-34.3% (inactive)
5,CC(C)c1ccc(/C=C2\SC(=S)N(CCC(=O)N3CCCCC3CCO)C2=O)cc1 (configuration not stated),-2.33% (inactive)
6,CN(C)S(=O)(=O)c1cccc(NC(=O)CSc2nc3c(cc2C#N)C(=O)CC(C)(C)C3)c1,-14.6% (inactive)
7,O=C(CCC(=O)c1ccc[nH]1)c1ccc(Cl)cc1,-5.44% (inactive)
8,CCOC(=O)N1CCN(C(=O)c2ccc(Cn3c(=S)[nH]c4ccc(Br)cc4c3=O)cc2)CC1,-37% (inactive)
9,C=CCNc1nc(-c2ccccn2)nnc1-c1ccccc1,-21.7% (inactive)
10,Cc1cc(C)c2nc3nc(C)cc(C)c3c(N)c2c1,-25.4% (inactive)
11,N#C/C(=C\C=C\c1ccccc1[N+](=O)[O-])C(=O)NCc1ccccc1,-18.2% (inactive)
12,Cc1cc(Cl)ccc1OCCCC(=O)N1CCOCC1,-12% (inactive)
13,Cc1cccc(N(O)C(=O)Nc2cccc(Cl)c2)c1,-4.38% (inactive)
14,Nc1c(-c2ccccc2)cnc2c(-c3ccccc3)cnn12,-13.3% (inactive)
15,CC(=O)c1ccc(Sc2nnnn2-c2ccccc2)c([N+](=O)[O-])c1,-8.68% (inactive)
16,Cc1ccc(-c2noc(-c3ccno3)n2)cc1,-0.841% (inactive)
17,Cc1cc(-n2c(C)cc(C(=O)CCl)c2C)no1,-18.2% (inactive)
18,Cc1ccc(OCCCCN2CCCCC2)c(Br)c1,-4.91% (inactive)
19,Clc1ccccc1CSc1nnc(-c2ccncc2)o1,-11.6% (inactive)
20,c1ccc(C[n+]2cccc3c4ccccc4ccc32)cc1,-37.1% (inactive)
21,CC1(C)Cc2c(sc(NC(=O)c3ccc4ncsc4c3)c2C(N)=O)C(C)(C)N1,-34.2% (inactive)
22,CS(=O)(=O)c1ccc2nc(NC(=O)c3ccccc3)sc2c1,-12.4% (inactive)
23,CCCN(CCC)C1=CC(=[N+]2CCCC2)CC(C)(C)C1,-30.5% (inactive)
24,Cc1nc(Sc2nnnn2C)c2c3c(sc2n1)CCC3,-24.1% (inactive)
25,COC(=O)c1ccc(-n2c(C)cc(C(=O)CCl)c2C)cc1,-49.6% (inactive)
26,Cc1ccc2c(c1)COc1c3ccc(C(=O)O)cc3nn1-2,-36.1% (inactive)

row,SMILES,"activity change, negative = viability loss"
1,Nc1ccc(-c2cc3ccccc3c(=O)o2)cc1,-23.3% (inactive)
2,Nc1c(-c2ccc(Cl)cc2)nnn1-c1ccccc1,-10.9% (inactive)
3,Cc1ccc(NC(=O)c2cc(N3C(=O)C=CC3=O)ccc2N2CCOCC2)cc1,-28.6% (inactive)
4,COc1cc(OC)cc(-c2oc(=O)c3cc(OC)c(OC)cc3c2C(F)(F)F)c1,5.28% (inactive)
5,O=C1c2ccccc2CN1c1ccccc1,-2.83% (inactive)
6,Cn1c(/C=C/c2cccc([N+](=O)[O-])c2)c([N+](=O)[O-])c(=O)n(C)c1=O,-4.42% (inactive)
7,O=C(O)c1cccc(NC(=O)c2cccc(NC(=O)C3CCCO3)c2)c1 (configuration not stated),-11.9% (inactive)
8,Oc1cc(NCCN2CCOCC2)cc2cccnc12,-56.1% (inactive)
9,N#Cc1nc(/C=C/c2ccccc2)oc1NCCCN1CCOCC1,-14.3% (inactive)
10,CC(C)(C)c1cc(NCCCn2ccnc2)n2ncc(-c3ccccc3)c2n1,-5.35% (inactive)
11,O=c1c(Cl)c(Cl)cnn1Cc1ccc(F)cc1,2.13% (inactive)
12,Cc1c(NC(=O)C(C)OC(=O)c2ccc([N+](=O)[O-])s2)c(=O)n(-c2ccccc2)n1C (configuration not stated),6.54% (inactive)
13,Cc1cc(Sc2ncnc(N)c2[N+](=O)[O-])ncn1,-23.4% (inactive)
14,Fc1cccc(Cl)c1CSc1nnc(-c2ccncc2)o1,12.6% (inactive)
15,Cc1ccc(OCC(=O)Nc2ccccc2F)cc1,4.09% (inactive)
16,CN(CCC#N)C(=O)COC(=O)c1ccccc1C(=O)c1ccc(Cl)c([N+](=O)[O-])c1,-14.9% (inactive)
17,CCOC(=O)N1C(=O)[C@](CC)(c2ccccc2)N1C(=O)OCC,-16.8% (inactive)
18,Cc1ccc(NC(=O)c2cc3ccccc3oc2=O)cc1S(=O)(=O)N(C)C,-2.98% (inactive)
19,CC(C)C(=O)Nc1cccc(NC(=O)c2cc3ccccc3o2)c1,-5.61% (inactive)
20,COc1ccc(N/N=C/c2c(C(=O)O)ccc3ccccc23)cc1,-18.1% (inactive)
21,Cc1ccc(S(=O)(=O)Nc2cccc3cccnc23)cc1,12.9% (inactive)
22,CC1C/C(=C\c2cccnc2)C(=O)/C(=C/c2cccnc2)C1 (configuration not stated),-9.76% (inactive)
23,C=C1C(=O)C=C[C@]2(C)C[C@@H]3OC(=O)[C@](C)(O)[C@H]3C[C@@H]12,-25.9% (inactive)
24,Cc1ccc2nc(NC(=O)c3ccc(Br)o3)sc2c1,-6.22% (inactive)
25,CC(C)C(NC(=O)OCc1ccccc1)C(=O)OCC(=O)N1CCCCC1 (configuration not stated),11.4% (inactive)
26,CCOC(=O)c1ccc(NC(=O)c2nc(S(=O)(=O)Cc3ccccc3)ncc2Cl)cc1,-33.5% (inactive)

row,SMILES,"activity change, negative = viability loss"
1,CCOC(=O)c1ccc(NC(=O)Cc2cccs2)cc1,-5.41% (inactive)
2,CCc1ccc(Nc2nc(C)cc(C)n2)cc1,-4.01% (inactive)
3,Cc1cc(O)ccc1Nc1nc(-c2cccnc2)cs1,-1.37% (inactive)
4,Cc1c(C#N)c(O)n(CCO)c(=O)c1N=Nc1ccc2c(c1)COC2=O,-30.3% (inactive)
5,N#Cc1cnc2sc3ccccc3n2c1=N,-13.4% (inactive)
6,O=C(NCCSc1ccccc1)c1ccccc1F,-5.63% (inactive)
7,COCn1c(COc2ccccc2)nc2ccccc21,-33.2% (inactive)
8,O=C(N/N=C/c1cccc(Oc2ccc([N+](=O)[O-])cc2[N+](=O)[O-])c1)c1cncc(Br)c1,-16% (inactive)
9,CN(C)c1ccc(NC(=O)Nc2ccc3c(c2)nnn3C)cc1,6.96% (inactive)
10,CC1Cc2ccccc2N1C(=O)c1ccc(Br)o1 (configuration not stated),-35.6% (inactive)
11,O=C(c1cc2ccccc2oc1=O)N1CCN(c2ncccn2)CC1,-6.63% (inactive)
12,CN(c1cccc(NC(=O)COc2ccc(Cl)cc2Cl)c1)S(C)(=O)=O,-2.24% (inactive)
13,Cc1ccc(OCC(=O)Nc2cccc(C)n2)c(C)c1,11.2% (inactive)
14,CCOc1ccccc1-c1nc(-c2ccc(C)nc2OC)no1,-0.189% (inactive)
15,C=CCNC(=O)c1ccc2nc(Cc3ccc(OC)cc3)oc2c1,1.33% (inactive)
16,O=C(Nc1nc2cc3c(cc2s1)OCO3)C1=COCCO1,-32.8% (inactive)
17,O=C(/C=C/c1ccc(Cl)cc1)c1ccc([N+](=O)[O-])o1,-38.6% (inactive)
18,CCOCCCNC(=O)/C(C#N)=C/c1ccc(Cl)c([N+](=O)[O-])c1,-34.9% (inactive)
19,Cc1nc2cc(NC(=O)Nc3cccc([N+](=O)[O-])c3)ccc2n1C,-6.54% (inactive)
20,O=C(Cc1ccccc1)Nc1ccc(NC(=O)c2ccco2)nc1,-8.09% (inactive)
21,CN(C)/C=N/c1ncc(C(=O)c2ccccc2)s1,-12.3% (inactive)
22,C=C1C(=O)O[C@@]23[C@H]1CC[C@@H](C)[C@@H]2CC[C@@]1(C)O[C@@H]31,6.52% (inactive)
23,COc1ccc2oc3ccc(OC)cc3c(=O)c2c1,-16.6% (inactive)
